Screening results: PubChem BioAssay, National Center for Advancing Translational Sciences (NCATS)
In the library only some 11% were active in any assay of this set; here they are far more common.
HEK293 tox – cytotoxic compounds in HEK 293 cells. HEK 293 viability, ATP luminescence (CellTiter-Glo), 48-72 h. Potency, µM (top dose mostly 115 µM), inactives show at the top dose activity change, negative = cytotoxicity, actives largely listed as inhibitors. 94,000 compounds, 6.6% hits; further: on the % scale 0 is the no-effect control and ±100 the full control effect; nearly all actives have a fitted effect of over 60% in size
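CellTiter-Glo luminescence (cellular ATP) was read after 48 or 72 hr of compound exposure at 37 degree Celsius. Cells were HEK 293 plated at 250 cells/well.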
hNpr1 antagonist – antagonists of human natriuretic peptide receptor Npr1 | P16066 | HEK293 hNpr1 GloSensor cGMP, ANP-stimulated luminescence | Potency, µM (titrated, usually from 46.3 µM), inactives show at the highest dose activity change, negative = inhibition, hits mostly inhibitors | 76,000 compounds, 1.6% hits | AID 1347048; calls by dose curve; further: on the % scale 0 is the no-effect control and ±100 the full control effect; nearly all actives have a fitted effect of over 60% in size
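HEK293 cells stably expressing human Npr1 and cGMP GloSensor pGS-40F, loaded 2 h with 2% GloSensor reagent, given compound 30 min at room temperature. Luminescence read before and 20 min after 0.1 nM hNppA.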
FLuc inh-1 – inhibitors of firefly (Photinus pyralis) luciferase | P08659 | purified P. pyralis luciferase, luminescence, biochemical | Potency, µM (series often up to 115 µM), most hits filed as inhibitors | 76,000 compounds, 2.5% hits | AID 1347043; further: on the % scale 0 is the no-effect control and ±100 the full control effect; nearly all actives have a fitted effect of over 65% in size
Target sequence (P08659 whole entry, looked up): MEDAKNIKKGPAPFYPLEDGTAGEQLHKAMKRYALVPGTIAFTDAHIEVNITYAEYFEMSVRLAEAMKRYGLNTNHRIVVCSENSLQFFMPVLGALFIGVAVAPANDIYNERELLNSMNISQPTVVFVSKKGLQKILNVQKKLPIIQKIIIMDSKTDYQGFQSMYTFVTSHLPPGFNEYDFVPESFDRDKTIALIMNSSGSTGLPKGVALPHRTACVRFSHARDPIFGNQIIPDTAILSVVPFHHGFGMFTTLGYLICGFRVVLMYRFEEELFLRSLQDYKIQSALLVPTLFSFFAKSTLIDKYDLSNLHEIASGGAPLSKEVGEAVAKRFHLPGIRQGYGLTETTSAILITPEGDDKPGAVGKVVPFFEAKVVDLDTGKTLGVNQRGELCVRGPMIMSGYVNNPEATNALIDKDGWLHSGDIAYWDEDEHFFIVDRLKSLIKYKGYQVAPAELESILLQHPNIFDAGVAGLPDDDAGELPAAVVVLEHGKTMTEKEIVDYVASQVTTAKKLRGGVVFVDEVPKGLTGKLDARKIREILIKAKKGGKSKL
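Purified 10nM P. pyralis luciferase with 10uM D-luciferin and 10uM ATP in 50mM Tris acetate pH 7.5, 10mM Mg acetate, 0.01% Tween-20, 0.05% BSA. qHTS titration; luminescence read by CCD imager.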
3T3 cytotox – NIH 3T3 cell cytotoxicity; NIH 3T3 viability, CellTiter-Glo ATP luminescence, 48-72 h; 94,000 compounds, 4.3% hits; Potency, µM (highest dose often 96.7 µM), without a hit: at the top dose activity change, negative = cytotoxicity, actives largely listed as inhibitors; further: on the % scale 0 is the no-effect control and ±100 the full control effect; nearly all actives have a fitted effect of over 55% in size
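NIH 3T3 cells at 400 cells/well received 23 nL of compound by pintool and were incubated 48 or 72 h at 37 °C. Viability was read as ATP-coupled CellTiter-Glo luminescence.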
FLuc SDR -ATP – firefly luciferase binding stabilization, ATP absent; shares compounds with FLuc inh-1; Purified FLuc-C-HiBiT, Nano-Glo HiBiT luminescence, no ATP; Potency, µM (top dose mostly 32.7 µM), inactives show top-dose activation (signal gain), usual class: activators; 1,300 compounds, 7.8% hits; further: nearly all actives have a fitted effect of over 55% in size
FLuc SDR ATP – firefly luciferase binding stabilization, ATP added; shares compounds with FLuc inh-1; purified FLuc-C-HiBiT + ATP, HiBiT complementation luminescence; Potency, µM (highest dose often 32.7 µM), without a hit: at the highest dose activation (gain of signal), usual class: activators; 1,300 compounds, 8.7% hits;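 further: signal reports ligand binding via conformational change of the enzyme rather than luciferase catalysis; % of control where 0% means no effect; nearly all actives have a fitted effect of over 55% in size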
FLuc inh-2 – blocks firefly luciferase enzymatic activity; 1,300 compounds, 42% hits; shares compounds with FLuc inh-1; AID 1963320; purified FLuc-C-HiBiT enzyme, luciferin luminescence; Potency, µM (highest dose often 32.7 µM), without a hit: at the top dose activity change, negative = inhibition, usual class: inhibitors; further: on the % scale 0 is the no-effect control and ±100 the full control effect; nearly all actives have a fitted effect of over 70% in size
Numbers without * were called inactive; i = inactive; ? = inconclusive; · = no result given; [ ] = remark or other dose. Unless noted, the call rests on the fitted dose curve; in most records, active means well fitted curve in the direction sought with a large enough effect; inconclusive means small, poorly fitted or top-dose-only effect, or another doubt; inactive means no such curve, though single readings can be large; an effect the other way counts as inactive or inconclusive. Potency means the concentration at half of the fitted maximal effect.

SMILES | HEK293 tox | hNpr1 antagonist | FLuc inh-1 | 3T3 cytotox | FLuc SDR -ATP | FLuc SDR ATP | FLuc inh-2
COc1ccc(-c2nc3cc(F)ccc3s2)cc1OC | · | · | · | · | 20%[3.62 µM] | 14%[3.62 µM] | ?
Cc1ccc(-n2ncc3c(N4CCCCC4)ncnc32)cc1Cl | · | · | · | · | 8.8µM* | 1.8µM* | 0.79µM*
Cc1cnc(CCNC(=O)Nc2ccc3c(c2)OCCO3)n1Cc1ccc(F)cc1 | 40µM* | -29% | 14µM* | -19% | 19% | 15% | ?
Cc1ccc(-n2cccc2CC(=O)NC(C)c2ccccn2)cc1 (stereo not drawn) | -5% | -2% | i | -9% | · | · | ·
Cc1ccccc1C(=O)N1CCCC(C(=O)N2CCC(c3nc4ncccc4[nH]3)CC2)C1 (stereo not drawn) | 0% | · | · | -13% | · | · | ·
COc1ccc(C(=O)Nc2cc(S(=O)(=O)c3ccc(Cl)cc3)c(O)c(C)c2C)cc1 | · | · | · | · | 19% | 14% | -14%
O=C(Nc1cccc(-c2ccc(N3CCOCC3)nn2)c1)Nc1ccccc1F | 18µM* | ? | 1.6µM* | ? | ? | ? | 2.8µM*
CCN1c2cc(C(=O)Nc3ccc4c(c3)OCCO4)ccc2C(=O)N2CCCCCC21 (stereo not drawn) | 18µM* | ? | 11µM* | ? | 21% | 18% | ?
Cc1ccc(NC(=O)C2CCN(c3nc(-c4ccc(C(C)C)cc4)no3)CC2)c(Cl)c1 | · | · | · | · | 18% | ? | ?
Cc1nn(-c2ccccc2)c2c1C(C(C)C)N(C1CN([S+](=O)([O-])c3cccs3)C1)C2=O (stereo not drawn) | ? | · | · | -29% | · | · | ·
COc1ccc(C(=O)NC2CCN(c3cc(-c4ccccc4)[nH]n3)C2)cc1OC (stereo not drawn) | ? | -3% | i | -8% | · | · | ·
CCC1=C(C(=O)OC)C(c2cccc(F)c2)N2C(CC(=O)NCc3ccco3)=CSC2=N1 (stereo not drawn) | ? | -24% | i | -22% | · | · | ·
CSCC(=O)Nc1nn(-c2ccc(F)cc2)c2cccc(N3CCOCC3)c12 | ? | ? | 6.3µM* | ? | 23% | 16% | ?
Cc1cccn2c(=O)c(C(=O)NCCc3ccccc3)cnc12 | · | · | · | · | ? | ? | 7µM*
O=C(Nc1cccc(-c2nc3ccccc3[nH]2)c1)c1ccccc1F | · | · | · | · | 19% | 11% | ?
CC(=O)NCCC1CCN(C(=O)Nc2ccc(C)cc2)CC1 | 10% | -21% | 8.9µM* | 3% | ? | ? | ?
Cc1cnc(CCNC(=O)Nc2ccc3c(c2)OCCO3)n1C1CC1 | -25% | -15% | 6.3µM* | -21% | 19% | 16% | ?
O=C(Nc1cnc(-c2ccccc2)nc1)C1CCCCC1 | -9% | ? | 1µM* | i | ? | ? | 2µM*
COc1ccc(OCC(=O)Nc2cccc(-c3nc4ccccc4s3)c2C)cc1 | · | · | · | · | 27% | 16% | 7.9µM*
COCc1ncc(C)n1CCC1CCN(C(=O)c2cccnc2C)CC1 | -12% | · | · | -25% | · | · | ·
Cc1nn2c(c1-c1ccccc1-c1ccccc1)N(C(=O)Cc1ccccn1)CCC2 | ? | -10%[70.6 µM] | i | -4%[138 µM] | · | · | ·
COc1ccc(NC(=O)N2CCc3c(C(=O)NCCCN4CCCC4=O)cccc32)cc1 | ? | 11µM* | 0.5µM* | -29% | ? | 0.35µM* | 0.25µM*
Cc1cn2nc(C(=O)Nc3ccc(C(=O)N4CCCC4)cc3)cc2c(=O)[nH]1 | ? | 5% | 7.9µM* | ? | ? | ? | 9.9µM*
COc1ccc(Cn2c3c(c(=O)n2Cc2ccccc2)CCN(C(=O)c2cccc(O)c2)C3)cc1 | -5% | -3% | i | ? | · | · | ·
CC(C)(Oc1ccc(-c2nc3cc(Cl)ccc3s2)cc1)C(=O)O | · | · | · | · | ? | ? | 8.8µM*
SMILES | HEK293 tox | hNpr1 antagonist | FLuc inh-1 | 3T3 cytotox | FLuc SDR -ATP | FLuc SDR ATP | FLuc inh-2
O=C1c2cnc(-c3ccccc3)nc2OCCN1Cc1ccccc1 | ? | -11%[70.6 µM] | 11µM* | ? | 15%[49.3 µM] | 10%[49.3 µM] | -20%[49.3 µM]
CCc1ccc(CNC(=O)C2CCCN(c3nn4cc(-c5ccc(F)cc5)nc4s3)C2)cc1 (stereo not drawn) | · | · | · | · | 12% | 15% | -20%
Cc1ccccc1C(=O)NCCNC(=O)c1ccc(-c2cncnc2)cc1 | -1% | · | · | -8% | · | · | ·
Cc1ccccc1-c1ccc(COc2ccc3c(cnn3CCC(=O)O)c2)cc1 | ? | -16%[70.6 µM] | ? | ? | 20%[49.3 µM] | 13%[49.3 µM] | 16µM*
CSc1cccc(NC(=O)Nc2cccc(-c3ccc(N4CCOCC4)nn3)c2)c1 | 28µM* | ? | 0.79µM* | 35µM* | ? | ? | 1.6µM*
COc1cccc(NC(=O)Cn2c(N3CCC(C)CC3)nc(C)cc2=O)c1 | ? | ? | i | -27% | · | · | ·
C[C@@H](c1ccccc1)N(C)C(=O)c1cn(Cc2cccc(C(F)(F)F)c2)nn1 | ? | 2% | i | ? | · | · | ·
CC(C)c1ccc([S+](=O)([O-])N2CC(CNC(=O)c3cnn(C)c3)C3(CN(c4ccccc4)C3)C2)cc1 (stereo not drawn) | ? | -12% | i | ? | · | · | ·
Cc1noc(C)c1-c1cc2c(cc(C)n2C)c(NCCN(C)C)n1 | ? | -2%[70.6 µM] | i | ? | · | · | ·
C[C@@H]1C(=O)O[C@H]2[C@H]1CC[C@@]1(C)Cc3sc(NCc4ccccc4)nc3[C@@H](C)[C@H]21 | ? | ? | 3.5µM* | ? | ? | 17%[49.3 µM] | 7.2µM*
Cc1nn(-c2ccccc2)c2c1C(C(C)C)N(C1CCN(C(=O)Cc3cccc(Cl)c3)CC1)C2=O (stereo not drawn) | -22% | · | · | -27% | · | · | ·
COc1ccc(OC)c(-c2nc3ccc(OC)cc3s2)c1 | · | · | · | · | 21% | 14% | ?
Cc1cnc(C(=O)N2CC[C@@H]3CN(Cc4ccccc4)[C@@H]3C2)cn1 | 1% | · | · | -6% | · | · | ·
COc1ccc(-c2nc3ccccc3s2)cc1NC(=O)c1ccccc1OC | · | · | · | · | 18% | 10% | ?
O=C(c1ccccc1F)N1CCC2(CC1)CCN(CCc1ccccc1)c1ccccc1O2 | ? | -3% | i | ? | · | · | ·
